Experimental findings from PubChem BioAssay (EPA / NIEHS) are described below.

Experiment [1] has as its target Estrogen-related receptor gamma (Homo sapiens) (UniProt P62508). Nature of the experiment: ATG_ERRg_TRANS: Attagene TRANS-FACTORIAL HepG2 Assay for human Estrogen-Related Receptor gamma (ERRg) (AID 2282977; active = hit-call score of the fitted dose curve at least 0.9, where 1 is the maximum;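 also: hits increase reporter signal over DMSO so potencies reflect activators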). The note with it: HepG2 Attagene TRANS reporter, ERRg transactivation. In short, it runs like this:
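Exogenous NR-Gal4 chimera activity was assessed in HepG2 cells bearing transfected GAL4-UAS reporters. After 24 h dosing, total RNA underwent RT-PCR, fluorescent primer extension and HpaI digestion before capillary electrophoresis, with gain of signal scored against DMSO.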

The target of experiment [2] is Glucocorticoid receptor (Homo sapiens) (UniProt P04150). The experiment can be described thus: ATG_GR_TRANS: Attagene TRANS-FACTORIAL HepG2 Assay for human Glucocorticoid Receptor (GR) (AID 2282978; active = hit-call score of the fitted dose curve at least 0.9, where 1 is the maximum;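 also: activators score as hits since higher reporter transcript over DMSO is fitted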). The note with it: HepG2 Attagene TRANS GR reporter, mRNA transcription. Summed up:
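Multiplexed TRANS reporter system, HepG2; 24 h exposure; RNA → oligo(dT) RT → reporter-specific PCR → 6-FAM primer extension → HpaI cut → CE fluorescence. Gain-of-signal vs DMSO.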

Experiment [3] in a line: ATG_M_32_TRANS: Attagene TRANS-FACTORIAL HepG2 Assay for M32 Transcription Factor (Internal Marker) (AID 2282984; active = hit-call score of the fitted dose curve at least 0.9, where 1 is the maximum;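 also: transcript level of a background control reporter unit measured by RT-PCR and capillary electrophoresis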). To be noted: HepG2 Attagene TRANS M32 internal marker reporter. In short, it runs like this:
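Cell-based TRANS-format assay in HepG2: exogenous chimeric GAL4 reporter units transiently expressed, compounds applied 24 h. Reporter mRNA detected by RT-PCR plus capillary electrophoresis; this readout is an internal background marker.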

In experiment [4] the target is Nuclear receptor subfamily 4 group A member 2 (Homo sapiens) (UniProt P43354). The experiment can be described thus: ATG_NURR1_TRANS: Attagene TRANS-FACTORIAL HepG2 Assay for human Nuclear Receptor Related Protein 1 (NURR1) (AID 2282985; active = hit-call score of the fitted dose curve at least 0.9, where 1 is the maximum). The note with it: HepG2 Attagene TRANS reporter, mRNA readout. Summed up: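 Measures transcriptional activation by an exogenous NR-Gal4 chimera in transfected HepG2 liver cells. After 24 h, reporter RNA is reverse-transcribed, amplified and resolved by capillary electrophoresis; DMSO defines baseline.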
Sequence of Nuclear receptor subfamily 4 group A member 2 (Homo sapiens) (P43354 whole entry, looked up, the tested form may be a part): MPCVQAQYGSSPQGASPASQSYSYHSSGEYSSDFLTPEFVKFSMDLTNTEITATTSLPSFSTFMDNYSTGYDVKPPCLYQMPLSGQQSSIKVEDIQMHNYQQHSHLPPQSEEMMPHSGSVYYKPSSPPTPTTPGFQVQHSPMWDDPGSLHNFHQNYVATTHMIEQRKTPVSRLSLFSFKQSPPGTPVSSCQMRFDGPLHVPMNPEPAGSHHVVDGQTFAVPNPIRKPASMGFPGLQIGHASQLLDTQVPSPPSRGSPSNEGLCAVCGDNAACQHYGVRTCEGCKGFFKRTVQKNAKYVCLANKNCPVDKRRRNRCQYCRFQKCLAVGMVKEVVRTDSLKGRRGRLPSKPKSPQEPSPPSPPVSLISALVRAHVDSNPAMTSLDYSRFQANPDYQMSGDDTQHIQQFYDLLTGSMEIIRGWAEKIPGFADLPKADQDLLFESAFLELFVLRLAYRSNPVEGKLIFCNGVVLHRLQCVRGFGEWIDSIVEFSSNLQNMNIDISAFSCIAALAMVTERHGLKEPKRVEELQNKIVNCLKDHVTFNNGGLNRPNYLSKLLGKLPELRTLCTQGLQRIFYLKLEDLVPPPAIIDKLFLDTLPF

Experiment [5] has as its target Transcriptional activator Myb (Homo sapiens) (UniProt P10242). The experiment can be described thus: ATG_Myb_CIS: Attagene CIS-FACTORIAL HepG2 Assay for human Myeloblastosis (Myb) Proto-Oncogene Transcription Factor (AID 2282986). To be noted: HepG2 Attagene CIS-FACTORIAL Myb reporter transcription; actives raise or lower the signal. In short, it runs like this: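 Endogenous transcription factor activity at a Myb-responsive cis element is reported in human liver HepG2 cells after 24 h chemical treatment. Reporter mRNA is detected by RT-PCR and capillary electrophoresis fluorescence, with DMSO as baseline.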

Experiment [6] addresses Nuclear respiratory factor 1 (Homo sapiens) (UniProt Q16656). The experiment can be described thus: ATG_NRF1_CIS: Attagene CIS-FACTORIAL HepG2 Assay for human Nuclear Respiratory Factor 1 (NRF1) Orphan Gene (AID 2282987). The note with it: HepG2 NRF1 cis-element reporter, Attagene multiplex; actives raise or lower the signal. In short, it runs like this: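 Human hepatoma HepG2 cells carrying transfected promoter-regulated reporter units were incubated with test chemicals for 24 h. Reporter transcripts were measured by RT-PCR plus capillary electrophoresis, and endpoints derived by bidirectional fitting with DMSO as baseline.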

Experiment [7] is described as follows: ATG_NFI_CIS: Attagene CIS-FACTORIAL HepG2 Assay for human Nuclear Factor I (NFI) (AID 2282989). The note with it: HepG2 cis-regulatory reporter, NFI response element transcription; actives raise or lower the signal. Summed up: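 Transient MRTU transfection of HepG2 → 24 h chemical dosing → total RNA, oligo(dT) RT → PCR, 6-FAM primer extension, HpaI cut → capillary electrophoresis. Endpoint fitted bidirectionally relative to DMSO.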

The target of experiment [8] is Myc proto-oncogene protein (Homo sapiens) (UniProt P01106). Nature of the experiment: ATG_Myc_CIS: Attagene CIS-FACTORIAL HepG2 Assay for human Myelocytomatosis (Myc) Proto-Oncogene Transcription Factor (AID 2282990). The note with it: HepG2, Attagene cis-reporter transcription factor activity; actives raise or lower the signal. Summed up: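 HepG2, transient MRTU transfection (cis promoters, endogenous TFs); 24 h dosing; TriZol RNA → oligo(dT) RT → PCR → 6-FAM primer extension → HpaI cut → CE. Bidirectional fit vs DMSO.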
Sequence of Myc proto-oncogene protein (Homo sapiens) (P01106 whole entry, looked up): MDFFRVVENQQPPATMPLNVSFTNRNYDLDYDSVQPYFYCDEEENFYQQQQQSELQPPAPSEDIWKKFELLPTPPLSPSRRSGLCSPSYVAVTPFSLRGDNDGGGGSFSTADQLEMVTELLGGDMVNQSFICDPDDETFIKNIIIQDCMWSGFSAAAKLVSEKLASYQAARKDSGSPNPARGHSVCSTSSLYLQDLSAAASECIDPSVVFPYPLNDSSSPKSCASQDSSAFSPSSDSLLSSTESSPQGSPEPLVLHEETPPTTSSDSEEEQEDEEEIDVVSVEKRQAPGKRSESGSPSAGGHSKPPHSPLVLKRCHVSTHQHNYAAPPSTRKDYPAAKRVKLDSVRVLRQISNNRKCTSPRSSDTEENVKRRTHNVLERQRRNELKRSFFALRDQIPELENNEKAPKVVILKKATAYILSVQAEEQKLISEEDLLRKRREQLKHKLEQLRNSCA

Experiment [9] in a line: ATG_NF_kB_CIS: Attagene CIS-FACTORIAL HepG2 Assay for human Nuclear Factor Kappa B (NF-kB) (AID 2282991). To be noted: HepG2 Attagene cis-factorial NF-kB reporter mRNA; actives raise or lower the signal. Summed up: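 Multiplexed cis-reporter assay in transiently transfected HepG2. 24 h treatment; RNA isolated, RT-PCR, labelled fragments resolved by CE. DMSO baseline.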
The nature of experiment [10]: ATG_NRF2_ARE_CIS: Attagene CIS-FACTORIAL HepG2 Assay for human Nuclear Factor Erythroid 2 Related Factor 2 (NFR2) response to Antioxidant Response Elements (ARE) (AID 2282992).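 As to AC50: reporter mRNA level measured by RT-PCR and capillary electrophoresis fluorescence.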 To be noted: HepG2 Attagene ARE/NRF2 reporter, transcription factor activity; actives raise or lower the signal. Summed up: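 Endogenous transcription factor activity in human liver HepG2 cells is tracked via a cis-element-driven reporter within a multiplexed set. mRNA induction is read by RT-PCR and capillary electrophoresis after 24 h, with DMSO as baseline.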

Experiment [11] is described as follows: ATG_Oct_MLP_CIS: Attagene CIS-FACTORIAL HepG2 Assay for human Octamer-Binding Transcription Factor (Oct) (AID 2282993). The note with it: HepG2 Attagene cis-factorial Oct reporter, mRNA; actives raise or lower the signal. In short, it runs like this:
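Transient MRTU transfection of HepG2 → 24 h compound treatment → RNA isolation, reverse transcription, PCR → 6-FAM primer extension, HpaI digest → capillary electrophoresis. Activity fitted both directions against DMSO.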

Experiment [12] deals with Cellular tumor antigen p53 (Homo sapiens) (UniProt P04637). The experiment can be described thus: ATG_p53_CIS: Attagene CIS-FACTORIAL HepG2 Assay for human p53 Transcription Factor (AID 2282994). To be noted: HepG2 p53 cis-element reporter, Attagene mRNA; actives raise or lower the signal. In short, it runs like this:
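Steps: transfect HepG2 with multiplexed cis reporter constructs; dose chemicals 24 h; extract RNA, reverse-transcribe, PCR-amplify reporter sequences; FAM-label, HpaI-digest, resolve fragments by CE. Activity fitted both directions relative to DMSO.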

Experiment [13] has as its target Oxysterols receptor LXR-alpha (Homo sapiens) (UniProt Q13133). Nature of the experiment: ATG_LXRa_TRANS: Attagene TRANS-FACTORIAL HepG2 Assay for human Liver X Receptor alpha (LXRa) (AID 2282980; active = hit-call score of the fitted dose curve at least 0.9, where 1 is the maximum). The note with it: HepG2 Attagene TRANS reporter, LXRa transactivation. Summed up:
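In this multiplexed TRANS system, compounds act on HepG2 cells carrying GAL4-UAS reporter units and a receptor-GAL4 fusion for 24 h. Induced reporter RNA is amplified, fluorescently labelled and sized by capillary electrophoresis, with DMSO as baseline.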

In experiment [14] the target is Oxysterols receptor LXR-beta (Homo sapiens) (UniProt P55055). Nature of the experiment: ATG_LXRb_TRANS: Attagene TRANS-FACTORIAL HepG2 Assay for human Liver X Receptor beta (LXRb) (AID 2282981; active = hit-call score of the fitted dose curve at least 0.9, where 1 is the maximum). To be noted: HepG2 Attagene TRANS GAL4-LXRb reporter, mRNA. Summed up:
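After 24 h of chemical treatment, transfected HepG2 cells yield total RNA; reporter cDNA is PCR-amplified, FAM-labelled, HpaI-cut and run on capillary electrophoresis. Signal reflects chimeric LXRb-Gal4 activity on GAL4-UAS reporters.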

A short description of experiment [15]: ATG_M_06_TRANS: Attagene TRANS-FACTORIAL HepG2 Assay for M06 Transcription Factor (Internal Marker) (AID 2282983; active = hit-call score of the fitted dose curve at least 0.9, where 1 is the maximum;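 also: reporter transcript level by RT-PCR then capillary electrophoresis fluorescence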). The note with it: HepG2 Attagene TRANS M06 internal marker reporter. Summed up: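 Multi-reporter-transfected HepG2, 24 h treatment; reporter transcripts quantified via RT-PCR, primer-extension labelling and CE. DMSO-normalized gain-of-signal fit.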

Experiment [16] deals with Bile acid receptor (Homo sapiens) (UniProt Q96RI1). The experiment can be described thus: ATG_FXR_TRANS: Attagene TRANS-FACTORIAL HepG2 Assay for Farnesoid X Receptor (FXR) (AID 2282979; active = hit-call score of the fitted dose curve at least 0.9, where 1 is the maximum;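 also: hits raise reporter mRNA above DMSO so AC50 marks FXR activation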). To be noted: HepG2 Attagene TRANS FXR-GAL4 reporter transcription. Summed up:
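After 24 h chemical treatment of transfected HepG2 cells, GAL4-UAS reporter transcripts driven by an exogenous FXR-GAL4 fusion were measured by RT-PCR and capillary electrophoresis. Increases over DMSO were fitted.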

The nature of experiment [17]: BSK_3C_TissueFactor: BioMAP Diversity Plus: 3C Assay for Tissue Factor Biomarker Activity (AID 2282997). To be noted: BioMAP 3C HUVEC, tissue factor biomarker readout; actives raise or lower the signal. In short, it runs like this:
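In this endothelial system, HUVEC are treated for 24 h and Tissue Factor is assessed by ELISA, normalised to DMSO.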

Experiment [18] can be described thus: BSK_3C_uPAR: BioMAP Diversity Plus: 3C Assay for Urokinase-type plasminogen activator receptor (uPAR) Biomarker Activity (AID 2282998). The note with it: BioMAP 3C HUVEC, uPAR biomarker ELISA; actives raise or lower the signal. In short, it runs like this:
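ELISA readout of uPAR on human vascular endothelium (umbilical vein primary cells), taken 24 h after chemical dosing. Increases and decreases are both fitted relative to DMSO vehicle.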
A general note: An ELISA detects its analyte on a solid surface through an enzyme-linked reagent.

Experiment [19] is described as follows: BSK_3C_VCAM1: BioMAP Diversity Plus: 3C Assay for Vascular cell adhesion molecule 1 (VCAM1) Biomarker Activity (AID 2282999). To be noted: BioMAP 3C HUVEC, VCAM1 ELISA, cytokine-stimulated; actives raise or lower the signal. In short, it runs like this: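 Activity fitted in both directions relative to DMSO, with ELISA measurement of the surface marker on primary HUVEC (3C) at 24 h post-treatment; parallel SRB staining (0.1% SRB, TCA-fixed, 560 nm) flagged overt cytotoxicity.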

Inconclusive results are not listed. Calls of active or inactive are those of the source. The calls were made as follows, unless noted: active = hit-call score of the fitted dose curve at least 0.9, where 1 is the maximum; inactive = score below 0.9.

Sequence of Oxysterols receptor LXR-beta (Homo sapiens) (P55055 whole entry, looked up, the tested form may be a part): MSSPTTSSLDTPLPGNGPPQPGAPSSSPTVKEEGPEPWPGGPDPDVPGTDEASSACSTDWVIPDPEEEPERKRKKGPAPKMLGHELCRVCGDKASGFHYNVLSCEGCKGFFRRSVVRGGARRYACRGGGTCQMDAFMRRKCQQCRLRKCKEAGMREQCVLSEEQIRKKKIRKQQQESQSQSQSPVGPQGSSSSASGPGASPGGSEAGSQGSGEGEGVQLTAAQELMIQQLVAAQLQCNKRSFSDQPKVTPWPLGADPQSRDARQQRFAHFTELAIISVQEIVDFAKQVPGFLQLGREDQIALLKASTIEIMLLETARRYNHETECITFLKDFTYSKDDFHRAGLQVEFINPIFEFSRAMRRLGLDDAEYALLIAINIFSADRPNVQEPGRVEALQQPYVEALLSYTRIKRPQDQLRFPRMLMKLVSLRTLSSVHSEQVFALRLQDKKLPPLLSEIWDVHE
Sequence of Glucocorticoid receptor (Homo sapiens) (P04150 whole entry, looked up): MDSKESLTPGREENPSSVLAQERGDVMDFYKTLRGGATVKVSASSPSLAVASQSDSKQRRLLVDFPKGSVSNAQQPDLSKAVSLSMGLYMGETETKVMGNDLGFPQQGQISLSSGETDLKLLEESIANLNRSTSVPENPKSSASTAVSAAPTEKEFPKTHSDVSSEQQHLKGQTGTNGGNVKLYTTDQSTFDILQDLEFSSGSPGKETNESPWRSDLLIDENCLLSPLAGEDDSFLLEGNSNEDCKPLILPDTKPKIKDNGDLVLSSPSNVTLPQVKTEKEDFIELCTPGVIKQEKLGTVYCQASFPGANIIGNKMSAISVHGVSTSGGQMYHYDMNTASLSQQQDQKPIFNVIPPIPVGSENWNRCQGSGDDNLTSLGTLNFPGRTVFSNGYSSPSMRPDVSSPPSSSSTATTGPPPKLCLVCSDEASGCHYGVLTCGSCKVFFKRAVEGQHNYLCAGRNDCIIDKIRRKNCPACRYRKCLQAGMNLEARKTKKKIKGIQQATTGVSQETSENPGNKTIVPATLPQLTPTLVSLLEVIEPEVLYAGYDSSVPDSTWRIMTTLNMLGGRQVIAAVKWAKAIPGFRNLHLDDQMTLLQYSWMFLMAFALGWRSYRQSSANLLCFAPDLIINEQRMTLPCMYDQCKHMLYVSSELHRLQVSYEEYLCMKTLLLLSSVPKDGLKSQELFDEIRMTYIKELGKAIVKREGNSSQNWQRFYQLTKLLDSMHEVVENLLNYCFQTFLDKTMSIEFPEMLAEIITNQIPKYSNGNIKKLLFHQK
Sequence of Estrogen-related receptor gamma (Homo sapiens) (P62508 whole entry, looked up, the tested form may be a part): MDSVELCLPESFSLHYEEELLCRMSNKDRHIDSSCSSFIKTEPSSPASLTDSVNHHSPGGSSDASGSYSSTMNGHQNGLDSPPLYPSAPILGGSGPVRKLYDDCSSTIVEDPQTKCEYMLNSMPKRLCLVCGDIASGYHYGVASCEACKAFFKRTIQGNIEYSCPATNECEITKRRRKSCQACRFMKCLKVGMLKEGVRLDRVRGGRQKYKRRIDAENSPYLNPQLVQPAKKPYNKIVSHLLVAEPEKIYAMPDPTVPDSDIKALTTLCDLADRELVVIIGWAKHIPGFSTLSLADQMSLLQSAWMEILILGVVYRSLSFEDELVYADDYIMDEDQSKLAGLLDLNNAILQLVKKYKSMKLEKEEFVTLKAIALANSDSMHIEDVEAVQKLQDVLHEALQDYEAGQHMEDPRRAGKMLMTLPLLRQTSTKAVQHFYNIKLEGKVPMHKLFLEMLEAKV
Sequence of Oxysterols receptor LXR-alpha (Homo sapiens) (Q13133 whole entry, looked up, the tested form may be a part): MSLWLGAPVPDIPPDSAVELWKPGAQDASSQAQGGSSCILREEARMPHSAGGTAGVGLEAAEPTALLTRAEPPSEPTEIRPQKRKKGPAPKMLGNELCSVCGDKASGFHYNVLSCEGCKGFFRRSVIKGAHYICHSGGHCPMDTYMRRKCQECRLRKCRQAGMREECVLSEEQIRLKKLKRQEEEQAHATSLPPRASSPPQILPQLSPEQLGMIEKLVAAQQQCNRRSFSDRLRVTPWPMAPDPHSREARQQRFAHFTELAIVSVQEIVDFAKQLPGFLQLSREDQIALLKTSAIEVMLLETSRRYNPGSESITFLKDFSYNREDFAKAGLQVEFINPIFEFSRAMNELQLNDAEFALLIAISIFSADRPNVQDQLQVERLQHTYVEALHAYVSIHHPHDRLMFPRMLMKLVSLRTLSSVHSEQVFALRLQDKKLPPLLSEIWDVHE
Sequence of Transcriptional activator Myb (Homo sapiens) (P10242 whole entry, looked up): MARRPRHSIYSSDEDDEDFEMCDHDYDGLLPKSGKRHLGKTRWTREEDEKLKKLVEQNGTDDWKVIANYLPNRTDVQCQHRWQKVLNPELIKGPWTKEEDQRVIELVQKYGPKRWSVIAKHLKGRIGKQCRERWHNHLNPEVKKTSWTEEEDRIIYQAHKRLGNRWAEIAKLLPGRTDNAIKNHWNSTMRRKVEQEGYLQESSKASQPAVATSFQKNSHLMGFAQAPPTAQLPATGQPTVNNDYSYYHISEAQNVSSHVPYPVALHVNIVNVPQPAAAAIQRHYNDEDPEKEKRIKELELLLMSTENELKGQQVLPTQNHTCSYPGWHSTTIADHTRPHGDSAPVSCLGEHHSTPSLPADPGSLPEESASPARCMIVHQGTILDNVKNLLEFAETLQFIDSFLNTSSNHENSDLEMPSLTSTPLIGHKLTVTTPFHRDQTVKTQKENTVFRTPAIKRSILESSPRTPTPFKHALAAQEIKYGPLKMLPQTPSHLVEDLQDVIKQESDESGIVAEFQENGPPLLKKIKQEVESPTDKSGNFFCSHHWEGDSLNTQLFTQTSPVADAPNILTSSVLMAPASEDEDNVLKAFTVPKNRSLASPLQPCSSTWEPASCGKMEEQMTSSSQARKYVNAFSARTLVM
Sequence of Nuclear respiratory factor 1 (Homo sapiens) (Q16656 whole entry, looked up): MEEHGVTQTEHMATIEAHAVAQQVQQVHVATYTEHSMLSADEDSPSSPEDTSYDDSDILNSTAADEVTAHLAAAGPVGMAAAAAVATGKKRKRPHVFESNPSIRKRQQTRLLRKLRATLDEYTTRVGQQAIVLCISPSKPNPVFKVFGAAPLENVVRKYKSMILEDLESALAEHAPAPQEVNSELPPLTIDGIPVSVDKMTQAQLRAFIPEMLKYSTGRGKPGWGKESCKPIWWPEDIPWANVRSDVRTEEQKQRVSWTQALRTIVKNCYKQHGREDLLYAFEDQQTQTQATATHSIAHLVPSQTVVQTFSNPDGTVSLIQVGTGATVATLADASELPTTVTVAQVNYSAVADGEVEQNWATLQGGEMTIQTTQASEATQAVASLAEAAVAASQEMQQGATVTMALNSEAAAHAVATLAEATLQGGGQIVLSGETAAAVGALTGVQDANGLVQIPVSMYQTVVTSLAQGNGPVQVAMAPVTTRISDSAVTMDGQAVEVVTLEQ
Sequence of Cellular tumor antigen p53 (Homo sapiens) (P04637 whole entry, looked up, the tested form may be a part): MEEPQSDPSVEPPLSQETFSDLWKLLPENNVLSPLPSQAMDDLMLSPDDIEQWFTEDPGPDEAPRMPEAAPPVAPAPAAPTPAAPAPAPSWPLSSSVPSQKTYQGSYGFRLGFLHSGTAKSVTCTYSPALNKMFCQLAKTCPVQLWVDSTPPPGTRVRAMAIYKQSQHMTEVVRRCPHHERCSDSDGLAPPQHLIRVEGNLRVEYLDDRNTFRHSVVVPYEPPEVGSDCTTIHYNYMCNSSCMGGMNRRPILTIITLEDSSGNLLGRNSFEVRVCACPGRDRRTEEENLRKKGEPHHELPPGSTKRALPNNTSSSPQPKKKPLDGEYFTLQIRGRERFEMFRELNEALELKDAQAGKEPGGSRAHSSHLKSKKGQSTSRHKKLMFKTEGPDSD

For the molecule `Cc1cccc(O)c1`, the molecule was called inactive in [1], in experiment [2], in experiment [3], in experiment [4], in experiment [5] and in experiment [6]. Besides, the outcome in experiment [7], in [8], in experiment [9], in experiment [10], in [11] and in experiment [12] was inactive.

`C1COCO1`: the outcome in [1], in experiment [13], in [14], in experiment [3], in experiment [5] and in experiment [6] was inactive. The result in experiment [7], in [9] and in experiment [10] was inactive.

As to `O=C(O)c1ccc(C(=O)O)c(C(=O)O)c1`, the molecule was called inactive in [1], in experiment [2], in experiment [15], in experiment [3], in experiment [4] and in experiment [5]. The call in experiment [6], in [7], in experiment [9], in experiment [10] and in experiment [11] was inactive.

Broadly, the AC50 is the midpoint of the concentration-response curve, whichever way the signal moves. `CN1CCc2cccc3c2[C@H]1Cc1ccc(O)c(O)c1-3`: the molecule was called inactive in [1], in [2], in experiment [16], in experiment [13], in [14] and in experiment [5]. Besides, the result in experiment [7], in experiment [8] and in experiment [11] was inactive. For the same molecule, the values for the AC50 in experiment [6] and in experiment [10] were 3.59 µM (active) and 5.05 µM (active), respectively.

`C=CC(=O)OCC(CO)(COC(=O)C=C)COC(=O)C=C`: the result in experiment [1], in [14], in experiment [15], in experiment [4], in experiment [6] and in experiment [7] was inactive. Besides, the result in [8] and in experiment [10] was inactive. Besides, the AC50 in experiment [5] was 180 µM (active); in experiment [17], 0.137 µM (active); in [18], 0.443 µM (active); in experiment [19] it was 0.0478 µM (active).

In the case of `COC(=O)C(C)Oc1ccc(Oc2ncc(C(F)(F)F)cc2Cl)cc1` (stereo not drawn), the molecule was classed as inactive in experiment [1], in experiment [13], in [14], in experiment [15], in [3] and in experiment [4]. In addition, the molecule was classed as inactive in experiment [5], in [7], in experiment [8], in [10], in experiment [11] and in experiment [12]. The AC50 in [6] was 137 µM (active).
